Measurements: PubChem BioAssay (NCATS)
Records with an inconclusive call do not appear. A number with no mark means an inactive call. Active and inactive are the calls of the source. Calls come from the whole dose curve; as a rule, active = well fitted inhibition curve with a large enough effect; inconclusive = small, poorly fitted or top-dose-only effect; inactive = flat fitted curve, though single readings scatter.

These molecules were tested on CP325 (assay: qHTS profiling for inhibitors of Plasmodium falciparum proliferation (AID 504749; note: nearly all actives have a fitted effect of over 60% in size;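 for activity, negative = inhibition: 0% = DMSO vehicle and full inhibition = artemisinin control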)). Settings: P. falciparum in erythrocytes, SYBR Green DNA, 72 h; series mostly up to 28.7 µM; activity, negative = inhibition: at the top concentration.
Outline: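 Quantitative HTS: compounds pinned into medium, infected erythrocytes added (0.3% parasitemia, 2.5% hematocrit), 72 h culture at 37 C under 5% CO2. Saponin/Triton lysis with SYBR Green I, overnight RT, then fluorescence read.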
Potency is the fitted concentration of half-maximal effect.

| Compound | activity, negative = inhibition | Potency |
| --- | --- | --- |
| CN1CCN(C2=Nc3ccccc3Sc3ccc(Cl)cc32)CC1 | -29.6% | – |
| CN1CCN(c2cc3c(cc2F)c(=O)c(C(=O)O)cn3-c2ccc(F)cc2)CC1 | -24.1% | – |
| NCc1ccccc1Sc1ccccc1CO | -17.1% | – |
| O=C(c1ccc(F)cc1)C1CCN(CCn2c(=S)[nH]c3ccccc3c2=O)CC1 | – | 7.57 µM (active) |
| COc1ccc(C(=O)c2ccccc2O)c(O)c1 | -0.774% [at 12.8 µM] | – |
| CCc1ccc(C(=O)C(C)CN2CCCCC2)cc1 (stereo not drawn) | -11.5% | – |
| CCCN(CCc1cccs1)[C@H]1CCc2c(O)cccc2C1 | – | 12 µM (active) |
| C#C[C@]1(O)CC[C@H]2[C@@H]3CCC4=CC(=O)CC[C@@H]4[C@H]3CC[C@@]21CC | -7.62% | – |
| FC1(F)C(F)(F)C(F)(F)C2(F)C(F)(F)C(F)(F)C(F)(F)C(F)(F)C2(F)C1(F)F (stereo not drawn) | 0.251% | – |
| CCCc1ncc(C[n+]2ccccc2C)c(N)n1 | -0.819% [at 12.8 µM] | – |
| O=C(O)C1(C(=O)O)CCC1.[NH2-].[NH2-].[Pt+2] | -0.413% | – |
| Cc1cc(CC(=O)O)c(C)n1-c1ccc(Cl)cc1 | -7.9% | – |
| CN(C)C(=O)Nc1ccc(Cl)c(Cl)c1 | -25.1% | – |
| Cc1ccc(O)c([C@H](CCN(C(C)C)C(C)C)c2ccccc2)c1 | – | 10.7 µM (active) |
| O=C(O)c1ccc(S(=O)(=O)N(Cl)Cl)cc1 | 21.3% | – |
| CN(C)CCC[C@@]1(c2ccc(F)cc2)OCc2cc(C#N)ccc21 | -11.5% | – |
| N=C(N)N1CCc2ccccc2C1 | -1.68% | – |
| O=[N+]([O-])c1cccc(S(=O)(=O)NCCNS(=O)(=O)c2cccc([N+](=O)[O-])c2)c1 | -12.9% | – |
| COc1ccc(C(=O)c2ccccc2)c(O)c1 | -7.3% | – |
| COc1cc(C(=O)N2CCCCCCC2)cc(OC)c1OC | 0.582% | – |
| Cc1cccc(C)c1NC(=O)c1ccccc1C(=O)O | 0.941% | – |
| CC(=O)NCCCCCC(=O)O | -11.4% | – |
| O=C1C(=O)c2ccccc2C(O)=C1C1CCC(c2ccc(Cl)cc2)CC1 (stereo not drawn) | – | 0.0064 µM (active) |
| Cc1cccc(C)c1NC(=O)CN1CCCC1 | 0.791% | – |
| CCOC(=O)c1c(N)sc2c1CCN(Cc1ccccc1)C2 | – | 4.78 µM (active) |
| NC(N)=NCc1cccc(I)c1 | -18.7% | – |
| COc1cc(O)c(C(=O)c2ccccc2)cc1S(=O)(=O)O | -14% | – |
| CC(C)(C)CC(C)(C)c1ccc(O)c(-n2nc3ccccc3n2)c1 | -4.32% | – |
